These results are taken from PubChem BioAssay (EPA / NIEHS).

A structure can be active in one record and inactive in another. Activity calls are given as the source filed them. How the source made its calls: active means hit-call score of the fitted dose curve at least 0.9, where 1 is the maximum; inactive means score below 0.9.

The nature of the test: CCTE_Mundy_HCI_Cortical_Synap_Neur_Matur_CellBodySpotCount: CCTE's Synaptogenesis and Neurite Maturation Assay in rat cortical cells for Cell Body Spot Count, Mundy Lab (AID 2284223). How it is done:
CCTE_Mundy_HCI_Cortical_Synap&Neurite_Matur is a multiplexed, cell-based-readout assay that uses rat primary cortical cells with measurements taken at 288.33 hours after chemical dosing in a microplate: 96-well plate.CCTE_Mundy_HCI_Cortical_Synap_Neur_Matur_CellBodySpotCount is one of eight components of the CCTE_Mundy_HCI_Cortical_Synap&Neurite_Matur assay. It measures synaptogenesis and neurite maturation related to number of cell body-associated synapses (synaptophysin puncta) per neuron using High Content Imaging of fluorescently labelled markers.[…] Using a type of morphology reporter, loss -of-signal activity can be used to understand developmental effects.
Cells are plated onto 96 well plates and allowed 2 hr for attachment to the substrate. At days in vitro (DIV) 5, Cytosine Arabinoside (AraC) is added to arrest glial cell growth. Chemicals are dosed and a media change is performed at DIV 7 of differentiation and is continued through DIV 12 when the experiment is terminated. Cells are fixed with […] and Hoechst Dye. Cells are stained using Millipore Mouse anti-MAP2MAB3418 (1:800) and Millipore Rabbit anti-Synaptophysinsc-1750 (1:250) primary antibodies and Alexa Fluor-488 goat anti-mouse and AlexaFluor-546 goat anti-rabbit secondary antibodies to label neuronal cell nuclei, synapses and neurites. A Cellomics ArrayScan VTi HCS Reader is used for automated image acquisition and analysis of neurite outgrowth.
Regarding `c1ccc2cc3ccccc3cc2c1`, the call was inactive.

As a reminder, the AC50 is the concentration giving half of the maximal activity seen. Consider `Nc1ccn([C@@H]2O[C@H](CO)[C@@H](O)[C@@H]2O)c(=O)n1`, for which the result was inactive and the AC50 is 11.7 µM (active).

Regarding `Cn1cc[nH]c1=S`, the outcome was inactive.

As for `NNC(=O)c1ccncc1`, the outcome was inactive.

Consider `NC(=O)N1c2ccccc2C=Cc2ccccc21`, for which the outcome was inactive.

In the case of `CCCC(CCC)C(=O)O`, the result was inactive.

On to `COc1cc2c(c(OC)c1OC)-c1ccc(OC)c(=O)cc1[C@@H](NC(C)=O)CC2`, for which the half-maximal activity concentration (AC50) was 0.0427 µM (active).

Turning to `C[C@]12C=CC(=O)C=C1CC[C@H]1[C@@H]3C[C@@H](O)[C@](O)(C(=O)CO)[C@@]3(C)C[C@H](O)[C@@]12F`, the AC50 is 15 µM (active).

Take `OC(Cn1cncn1)(Cn1cncn1)c1ccc(F)cc1F`: the outcome was inactive.
